# The supplement of paper PMC11624193, “Coupling cellular drug-target engagement to downstream pharmacology with CeTEAM” (Nature Communications, 2024)
# Counter-ions that a name gives are not always drawn. Values without a mark were called inactive.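 The calls were made as follows: active = log2 fold change beyond 2 SD from the library mean after excluding viability outliers; inactive = within 2 SD.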
# Target: PARP1 L713F-nLuc biosensor (HCT116) (UniProt P09874)
# Experiment: PARP1 L713F-nLuc/akaLuc ratio relative to DMSO control (biosensor stabilization) (fold change); higher = more PARP1 biosensor stabilization (target engagement / stabilizer), active = hit call of the paper
# Conditions: stock concentration (mM; final µM = stock mM x 1): 10; 24 h
# Chain of PARP1 L713F-nLuc biosensor (HCT116) (P09874 whole entry L713F, looked up): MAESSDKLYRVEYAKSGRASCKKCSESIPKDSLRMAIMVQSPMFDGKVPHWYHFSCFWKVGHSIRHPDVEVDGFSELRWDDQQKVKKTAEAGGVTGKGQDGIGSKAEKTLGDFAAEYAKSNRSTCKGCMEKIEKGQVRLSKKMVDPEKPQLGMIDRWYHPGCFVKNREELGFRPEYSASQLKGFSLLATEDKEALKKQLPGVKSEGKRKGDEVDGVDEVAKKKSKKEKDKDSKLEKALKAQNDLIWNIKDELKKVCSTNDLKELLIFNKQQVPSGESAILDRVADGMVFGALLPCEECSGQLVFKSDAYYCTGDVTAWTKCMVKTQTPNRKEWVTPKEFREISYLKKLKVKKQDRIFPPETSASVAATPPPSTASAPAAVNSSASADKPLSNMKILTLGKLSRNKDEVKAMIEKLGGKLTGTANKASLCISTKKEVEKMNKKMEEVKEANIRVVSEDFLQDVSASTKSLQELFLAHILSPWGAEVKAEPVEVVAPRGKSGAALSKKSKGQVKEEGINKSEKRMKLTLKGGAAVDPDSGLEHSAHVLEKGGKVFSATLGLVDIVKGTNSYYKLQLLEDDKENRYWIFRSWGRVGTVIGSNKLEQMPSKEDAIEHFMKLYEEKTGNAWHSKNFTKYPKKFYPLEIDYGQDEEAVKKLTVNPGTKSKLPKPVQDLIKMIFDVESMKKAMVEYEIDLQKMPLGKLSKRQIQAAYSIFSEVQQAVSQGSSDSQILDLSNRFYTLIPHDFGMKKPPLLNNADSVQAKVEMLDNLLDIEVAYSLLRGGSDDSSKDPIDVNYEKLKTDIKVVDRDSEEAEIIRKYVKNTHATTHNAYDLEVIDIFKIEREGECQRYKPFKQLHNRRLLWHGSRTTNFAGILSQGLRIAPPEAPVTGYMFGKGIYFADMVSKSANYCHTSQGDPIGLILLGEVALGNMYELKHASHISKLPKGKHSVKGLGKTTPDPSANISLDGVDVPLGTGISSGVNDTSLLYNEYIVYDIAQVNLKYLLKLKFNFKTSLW
row,Compound,PARP1 L713F-nLuc/akaLuc ratio
1,COc1ccc2c(c1O)OC(C)(C)c1c-2ccc2c1C(=O)N(c1ccc(C(=O)c3ccccc3)cc1)C2=O [Ampkinone],1.18
2,O=C([C@@H](Cc1cccc(C(F)(F)F)c1)NS(=O)(=O)c1cc(F)c2c(c1)CCNC2)N1CCCC1 [PFI-2 (hydrochloride)],0.92
3,COc1cc2c(NC3CCN(C(C)C)CC3)nc(C3CCCCC3)nc2cc1OCCCN1CCCC1,0.748
4,COc1c(O)cc2oc(-c3ccccc3)cc(=O)c2c1O [Oroxylin A],0.838
5,CO[C@H]1C[C@@H]2CC[C@@H](C)[C@@](O)(O2)C(=O)C(=O)N2CCCC[C@H]2C(=O)O[C@H]([C@H](C)C[C@@H]2CC[C@@H](OCCO)[C@H](OC)C2)CC(=O)[C@H](C)/C=C(\C)[C@@H](O)[C@@H](OC)C(=O)[C@H](C)C[C@H](C)/C=C/C=C/C=C/1C [Everolimus (RAD001)],0.669
6,COc1cc(/C=C/C(=O)O[C@H]2CC[C@]34C[C@]35CC[C@]3(C)[C@@H]([C@H](C)CCC=C(C)C)CC[C@@]3(C)[C@@H]5CC[C@H]4C2(C)C)ccc1O [γ-Oryzanol],1.11
7,O=C1/C(=C/c2ccc(O)c(Br)c2)CCC/C1=C\c1ccc(O)c(Br)c1 [Histone Acetyltransferase Inhibitor II],2.06
8,CCN(C(=O)c1cc(F)ccc1Oc1cncnc1N1CC2(CCN(C[C@H]3CC[C@H](NS(=O)(=O)CC)CC3)CC2)C1)C(C)C,0.797
9,C/C=C(\CC[C@@H](C)[C@H]1CC[C@H]2[C@@H]3CC=C4C[C@@H](O)CC[C@]4(C)[C@H]3CC[C@]12C)C(C)C [Fucosterol],1.04
10,CNCc1ccc(-c2cc3cc(F)cc(C(N)=O)c3o2)cc1 [Mefuparib (hydrochloride)],10.5 (active)
11,CC[C@@](C)(Nc1ccnc(-c2c[nH]c3ncccc23)n1)C(=O)NCC(F)(F)F [Decernotinib],0.707
12,O=C(CNC(=O)[C@H](COP(=O)(O)O)NC(=O)CCc1c[nH]c2ccccc12)NCCCCc1ccccc1,1.08
13,Nc1nc(N)c2nc(-c3cccc(O)c3)c(-c3cccc(O)c3)nc2n1,1.46
14,CO[C@@]12[C@H](COC(N)=O)C3=C(C(=O)C(C)=C(N)C3=O)N1C[C@@H]1N[C@@H]12 [Mitomycin C],1.07
15,Nc1ncn([C@H]2C[C@H](O)[C@@H](CO)O2)c(=O)n1 [Decitabine],3.01 (active)
16,O=c1ncn2nc(Sc3ccc(F)cc3F)ccc2c1-c1c(Cl)cccc1Cl,0.808
17,O=c1c(-n2ccnn2)c[nH]n1-c1cc(N2CCOCC2)ncn1 [Molidustat],0.788
18,C[C@@H]1COCCN1c1cc(C2([S@](C)(=N)=O)CC2)nc(-c2cc[nH]c3nccc2-3)n1,1.79
19,Cc1nc(F)ccc1-c1cc(Cn2ccn(C)c2=N)cc(C(=O)NCc2ccc(Cl)c(Cl)c2)c1,0.928
20,CN(C)c1nc2c(Br)c(Br)c(Br)c(Br)c2n1CC(=O)O,1.02

row,Compound,PARP1 L713F-nLuc/akaLuc ratio
1,COc1c(O)cc2oc(-c3ccc(O)cc3)cc(=O)c2c1O [Hispidulin],0.723
2,CC(C)(C)c1nc2c3cc[nH]c(=O)c3c3cc(F)ccc3c2[nH]1 [Pyridone 6],0.692
3,CN1CCC(COc2cnc(-c3cccc(Cn4nc(-c5cccc(C#N)c5)ccc4=O)c3)nc2)CC1,0.968
4,COc1nn(C)cc1Nc1nccc(-c2c[nH]c3c(NC(=O)[C@@H](C)N4CCN(C)CC4)cccc23)n1 [Golidocitinib],0.637
5,CC1(C)c2cccc(C(=O)NO)c2CN1c1cnc(C(F)(F)F)cn1,0.913
6,N#Cc1ccc(-c2csc(NN=C3CCCC3)n2)cc1 [Remodelin (hydrobromide)],0.897
7,"C=CC(=O)N1C[C@@H](Nc2ncnc3[nH]ccc23)CC[C@H]1C [(2R,5S)-Ritlecitinib]",1.05
8,CCS(=O)(=O)N1CC(CC#N)(n2cc(-c3ncnc4[nH]ccc34)cn2)C1,0.444
9,N[C@H]1C(O)O[C@H](CO)[C@@H](O)[C@@H]1O (some centres undefined) [Glucosamine (hydrochloride)],1.15
10,NC(=O)c1cnc2[nH]ccc2c1N[C@@H]1[C@@H]2CC3C[C@H]1C[C@@](O)(C3)C2,0.774
11,O=C(Nc1ccccc1-c1cn2c(CN3CCNCC3)csc2n1)c1cnc2ccccc2n1,1
12,Cc1cc(CN)cc(C)c1-c1ncn(C)c1-c1ccnc2cc(F)ccc12 [BI-9321 (trihydrochloride)],0.66
13,CC1(C)CNc2cc(NC(=O)c3cccnc3NCc3ccncc3)ccc21 [Motesanib Diphosphate (AMG-706)],1.5
14,CCN1CCN(Cc2ccc(Nc3ncc(F)c(-c4cc(F)c5nc(C)n(C(C)C)c5c4)n3)nc2)CC1 [Abemaciclib],0.621
15,O=C(O)c1ccc(-c2c[nH]c3ncc(-c4ccccc4)cc23)cc1C1CCCC1,0.793
16,CC(=O)O[C@@]12CO[C@@H]1C[C@H](O)[C@@]1(C)C(=O)[C@H](O)C3=C(C)[C@@H](OC(=O)[C@H](O)[C@@H](NC(=O)OC(C)(C)C)c4ccccc4)C[C@@](O)([C@@H](OC(=O)c4ccccc4)[C@H]21)C3(C)C [Docetaxel],1.44
17,CN(c1ccccc1)c1ccc2c(c1)CCC[C@H]2CNc1cnccc1C(=O)O,0.387
18,CONC(=O)c1ccccc1Nc1cc(Nc2cc(C)nn2C(C)C)ncc1Cl,0.987
19,Cc1c(-c2cnccn2)ssc1=S [Oltipraz],0.846
